# Hit rate of the full screen: of about 65,000 compounds, about 2,100 (3.2%) showed an effect of 50% or more. The median lay at about -52%. The full list was thinned out, with strong results kept by preference.
# System: Plasmodium falciparum
# Assay: Screen against P. falciparum Asexual Blood Stage (ABS), at 5uM
# Format: functional, Dd2
# Conditions: tested at 5 uM
row,SMILES,INHIBITION [%]
1,NC(=O)C1CN(Cc2c(O)ccc3oc4c(c23)CCCC4)CCO1 (stereo unspecified),-23.1
2,CC(C(=O)N1CCCN(Cc2ccc(C#N)cc2)CC1)n1ccnc1 (stereo unspecified),-20.3
3,CC(C)c1nc(CN2CCCCC2Cn2cncn2)cs1 (stereo unspecified),-30.9
4,O=C(c1c[nH]nn1)N1CCCC1C1CCCCC1 (stereo unspecified),51
5,Cc1nc(CN2CCc3ncnc(-c4cccnc4)c3CC2)cs1,-30.7
6,CCN(CCO)C[C@@H]1CN(C(=O)c2ccc(C)s2)C[C@@H]1CO,-69.5
7,Cc1c[nH]nc1C1CCCCN1C(=O)CCn1nccc1C (stereo unspecified),-97
8,COCC1CN(c2ncccn2)Cc2cnn(CC3CC3)c21 (stereo unspecified),-16.5
9,COc1ccccc1S(=O)(=O)N1CC(N(C)C)Cc2ccccc21 (stereo unspecified),64.1
10,COc1ccc(-c2ccc(C3CNCCO3)nc2)cc1 (stereo unspecified),65
11,Cc1cnc(CCNc2cccc(CC3CCCNC3)n2)s1 (stereo unspecified),65.5
12,O=C(NCC(F)F)c1cnc(C2CCCN2)cn1 (stereo unspecified),-41.5
13,CCOC(=O)CCN(Cc1cccnc1)C(=O)c1cc(Cl)c[nH]1,-43.4
14,Cc1nc(CN2CCCC(CCc3ccccc3C)C2)c[nH]1 (stereo unspecified),14.6
15,CCN1CCN(CC(C)(O)c2cccc(C(F)(F)F)c2)CC1 (stereo unspecified),61.4
16,COCCN(CC1CCCN(C2Cc3ccccc3C2)C1)C(=O)COC (stereo unspecified),39.5
17,Cc1nc(Nc2cnccn2)cc(C2CN(C(C)C)C2)n1,-131
18,CCCNC(c1cccnc1)c1ccc(F)c(C)c1 (stereo unspecified),57.9
19,Cn1cnc2c1C(COCc1cccnc1)N(Cc1ccccc1)CC2 (stereo unspecified),23.7
20,COc1ccc(CNCc2c(C(C)C)nn(C)c2N(C)C)cn1,-26.4
21,CCc1nc(C2NC3(CCCC3)C(=O)N2CC2CC2)cs1 (stereo unspecified),-67.6
22,Cc1cc(CN2CCC(CNS(=O)(=O)c3c(C)noc3C)CC2)c(C)o1,28.4

row,SMILES,INHIBITION [%]
1,CCn1ccnc1CN1CCN(CC(=O)NC(=O)NC2CC2)CC1,-97.3
2,O=S(=O)(c1ccccc1)N1CCC2(CCCN2Cc2cccnc2)C1 (stereo unspecified),-12
3,CCc1c(-c2ccccc2)nc2c(c(C)c(C)n2CCN(C)C)c1N,67.6
4,CC(C)N[C@@H]1CC[C@@H]1NC(=O)c1ccccc1OC(F)(F)C(F)F,54.4
5,Cc1cc(C)c2nc(CN3CC[C@@H](O)C3)cc(O)c2c1,-6.9
6,CN(C)CCO[C@@H]1CC[C@H]2[C@H]1OCCN2C(=O)c1ccnnc1,-24.7
7,CCS(=O)(=O)NC(CCSC)C(=O)Nc1cc(F)ccc1C (stereo unspecified),-26.6
8,NCc1ccccc1Sc1ccc(O)cc1,56.7
9,CC(Cn1cccn1)NCc1cnc(N2CCCC2)nc1 (stereo unspecified),-141
10,COc1ncc(C2(O)CCN(Cc3c(F)cccc3F)CC2)c(OC)n1,13.1
11,CCO[C@H]1CC[C@H]2[C@H]1OCCN2C(=O)c1nn(C)c2ccccc12,-77.6
12,CN(C)C(=O)CN1CCc2ncnc(NC3CCC3)c2CC1,-76.8
13,COc1ccc(CN2CCCC2)cc1Oc1ccc(NC(C)=O)cc1,-44.6
14,CCc1nnc2n1CCN(CC(=O)N1CCc3ccccc3C1)C2,-13.9
15,O=C(NC1CC1)[C@@]12CCO[C@@H]1CCN(Cc1ccc3c(c1)OCO3)C2,-28.1
16,CC(=O)c1cc(CN2CCCC2c2nc3ccc(C)cc3[nH]2)cs1 (stereo unspecified),50.3
17,Cc1cc(F)ccc1S(=O)(=O)N1CCN(C)c2ccncc21,22.6
18,CC(C)N(Cc1ccc(C(=O)O)o1)C(C)C,-21.6
19,Cc1c(C)n(CC(O)CN2CCOCC2)c2c(Cl)cccc12 (stereo unspecified),-15.7
20,CN(C)C(=O)c1ccc2c(c1)nc(N1CC[C@H](O)C1)n2C,-58.1
21,Cc1cc(-c2cnc(NC3CC3)nc2-c2ccoc2C)on1,-62
22,CC(C)c1nnc2ccc(N3CCC(C(=O)Nc4nccs4)CC3)nn12,66.9

row,SMILES,INHIBITION [%]
1,O=C(CCNc1ncccn1)N1CCCC(n2cccn2)C1 (stereo unspecified),-28.6
2,Cc1nc(CN(C)C2CCN(Cc3c(C)noc3C)C2)no1 (stereo unspecified),-19.4
3,CC1CCC(n2cc3nc(N)[nH]cc-3c2=O)CC1 (stereo unspecified),-68.9
4,COCCN1C[C@@H]2CN(C(=O)[C@H]3CCCO3)C[C@@H]2C1=O,-135
5,Cc1nc(COC[C@H]2CCC[C@@]23CN(C(C)C)CCO3)cs1,51.9
6,c1c(CN2CCCC2)nc2n1CCN(C1CCOCC1)C2,-103
7,COCc1noc(CNc2nc(C3CCCC3)nc3c2CCNCC3)n1,27.3
8,CCS(=O)(=O)N1CCC2(CC1)CN(CC1CCOC1)c1ccccc12 (stereo unspecified),23.6
9,Cc1ccsc1C(=O)NCc1ccnc(N2CCN(C)CC2)c1,-35
10,NC(=O)c1ccc(C(=O)N2CCCCC2Cn2cccn2)s1 (stereo unspecified),-33.2
11,CCN(CC)CCn1cnc(-c2ccccc2)c1-c1ncc[nH]1,-46.8
12,Cc1nnsc1CN1C[C@H]2CC[C@@H](C1)N(Cc1ccccc1)C2,-69.4
13,CCC(=O)N1CCN(C(=O)CCn2cccn2)CC1,-114
14,O=C(CCn1cccn1)N1CCN(CC(F)F)CC1,-177
15,c1cc(CN2CCCC3(COCCN(Cc4c[nH]nn4)C3)C2)cs1 (stereo unspecified),27.7
16,OCCN(CCO)Cc1ccc(Br)c2cccnc12,-26.05
17,COC(=O)CN1CCN(c2nc3c(s2)c(C)nn3C)C(C)C1=O (stereo unspecified),-88
18,Cc1cnn(C2CCCN(C(=O)c3cccc(Cn4ccnc4)c3)C2)c1 (stereo unspecified),-112
19,Cn1cc(C2CCCN2Cc2csc(-c3ccsc3)n2)cn1 (stereo unspecified),-32.1
20,CN1CCN(c2ccc3ccc(C(=O)N4CCCO4)cn23)CC1,6.88
21,O=C(NC1CC1)[C@@H]1CCO[C@@H]2CCN(Cc3ccsc3)C[C@H]21,-48.8
22,CCc1nnc(CN2CCC(N3CCN(CC)C3=O)CC2)o1,-39.7
